Assay results: PubChem BioAssay (EPA / NIEHS)
Values joined by “and” are separate entries in the source; they are usually repeats but may differ in a detail not shown here. Equal values may be shown once. Active and inactive are the calls of the source. Rule for the calls: active = hit-call score of the fitted dose curve at least 0.9, where 1 is the maximum; inactive = score below 0.9.

What follows are compounds tested on Interleukin 2 (IL2), IL2 (gene 3558) (assay: BSK_BT_xIL2: BioMAP Diversity Plus: BT Assay for Interleukin 2 (IL2) Biomarker Activity (AID 2284245)). Settings: primary human B cells with PBMC.
Description: BSK_BT is a cell-based, multiplexed-readout assay that uses B cell and peripheral blood mononuclear cells, a human vascular primary cell co-culture, with measurements taken at 24 hours after chemical dosing in a microplate: 96-well plate.BSK_BT_xIL2 is an assay component measured in the BSK_BT assay. It measures secreted IL-2 related to regulation of gene expression using LumineX xMAP technology.Data from the assay component BSK_BT_xIL2 was analyzed at the endpoint, BSK_BT_xIL2, in the positive analysis fitting direction relative to DMSO as the negative control and baseline of activity. Using a type of cytokine quantitation reporter, gain or loss-of-signal activity can be used to understand protein changes. To generalize the intended target to other relatable targets, this assay endpoint is annotated to the 'cytokine' intended target family, where the subfamily is 'interleukins'.
The levels of cell surface (or secreted, indicated by the prefix "s") biomarker endpoints were measured by ELISA. Overt cytotoxicity to cells in confluent adherent cultures (all systems other than the BT system) was assessed by measuring total protein levels using sulforhodamine B (SRB) staining in parallel cultures at the time of biomarker measurements, indicated as SRB endpoints. For proliferation assays for adherent cell types, individual cell types are cultured at sub-confluence and relative cell numbers quantified by SRB staining at time points optimized for each system (48 h: 3C and CASM3C systems; 72 h: BT and HDF3CGF systems; 96 h: SAg system). SRB was performed by staining cells with 0.1% SRB after fixation with 10% TCA and reading wells at 560 nm.Viability and proliferation of PBMC (T cells) was quantified by Alamar Blue reduction for the SAg and BT systems. For PBMC viability (referred to as PBMC Cytotoxicity within the assay endpoint names), cells were plated (75,000/well in a 96-well plate) and then chemical samples added for 1 h before addition of activators, SEB and TSST-1 (20 ng/mL final concentration each). Cells were incubated for 90 h. Then, Alamar Blue (20 uL/well) (Invitrogen, Cat DAL1100) was added for 6 h, and the plates were read with a fluorescence microplate reader at 546/580 nm (excitation/emission). For PBMC proliferation, cells were plated and activated as above but incubated for only 16 h prior to addition of Alamar Blue. Plates were read after 6 h.

SMILES	outcome	AC50
COP(=O)(O)OC	inactive	
O=C(O)C(F)(F)C(F)(F)C(=O)O	inactive	
OCC(F)(F)OC(F)(F)C(F)(F)OC(F)(F)CO	inactive	
C=CC(=O)OCC(F)(F)C(F)F		30.6 µM (active) and 34.5 µM (active)
O=S1(=O)OCC2C(CO1)C1(Cl)C(Cl)=C(Cl)C2(Cl)C1(Cl)Cl (stereo not drawn)		20 µM (active)
Nc1ccc([N+](=O)[O-])cc1Cl	inactive	
FC(F)(F)C(F)(C(F)(F)F)C(F)(F)C(F)(F)CC1CO1 (stereo not drawn)	inactive	
OCC(F)(F)OC(F)(F)C(F)(F)OC(F)(F)C(F)(F)OC(F)(F)F		53.9 µM (active) and 23.4 µM (active)
CCOP(=S)(NC(C)C)Oc1ccccc1C(=O)OC(C)C (stereo not drawn)		20 µM (active)
O=C(O)C=CC(F)(C(F)(F)F)C(F)(F)F	inactive	
CCCCC(CC)COP(=O)(Oc1ccccc1)Oc1ccccc1 (stereo not drawn)		20 µM (active)
O=C(O)C(F)(F)OC(F)(F)C(F)(F)OC(F)(F)C(=O)O	inactive	
C=CC(=O)OCC(CC)(COC(=O)C=C)COC(=O)C=C		2.34 µM (active)
CC(C)(C)c1ccccc1OP(=O)(Oc1ccccc1)Oc1ccccc1		28.2 µM (active)
Cc1ccc2c(c1N)C(=O)c1ccccc1C2=O	inactive	
CCCCOCCOP(=O)(OCCOCCCC)OCCOCCCC	inactive	
O=c1ssc(Cl)c1Cl		6.44 µM (active)
O=C(O)C(F)(F)OC(F)(F)C(F)(F)OC(F)(F)F	inactive	
CCOP(=S)(OCC)SCS(=O)(=O)CC	inactive	

SMILES	outcome	AC50
CC(C)Nc1ccc(Nc2ccccc2)cc1		5.05 µM (active)
CC(Cl)CN(C)C (stereo not drawn)	inactive	
O=P(OCC(Br)CBr)(OCC(Br)CBr)OCC(Br)CBr (stereo not drawn)		27.7 µM (active)
c1ccc2c(c1)sc1ccccc12	inactive	
N#Cc1cc([N+](=O)[O-])ccc1N	inactive	
CC(O)C(F)(F)C(F)(F)F (stereo not drawn)	inactive	
OCC(F)(F)OC(F)(F)C(F)(F)OC(F)(F)C(F)(F)OC(F)(F)CO	inactive	
COP(N)(=S)OC	inactive	
CCOP(=S)(OCC)SCn1nnc2ccccc2c1=O	inactive	
ClC(Cl)=C(c1ccc(Cl)cc1)c1ccccc1Cl		31.4 µM (active)
CCOP(=S)(OCC)SCSc1ccc(Cl)cc1	inactive	
N#Cc1c(-c2ccc(Cl)cc2)[nH]c(C(F)(F)F)c1Br		10.1 µM (active)
CCOP(=S)(S)OCC	inactive	
CCCCC(CC)COC(=O)c1c(Br)c(Br)c(Br)c(Br)c1C(=O)OCC(CC)CCCC (stereo not drawn)	inactive	
COC(=O)C(F)(F)C(F)(F)OC(F)(C(F)(F)F)C(F)(F)OC(F)=C(F)F (stereo not drawn)	inactive	
O=S(=O)(F)C(F)(F)C(F)(F)C(F)(F)C(F)(F)C(F)(F)C(F)(F)C(F)(F)C(F)(F)F	inactive	
O=C(O)C(F)(OC(F)(F)C(F)(F)C(F)(F)F)C(F)(F)F (stereo not drawn)	inactive	
Cc1c([N+](=O)[O-])cc2c(c1[N+](=O)[O-])C(C)(C)CC2(C)C		20 µM (active)
NC(=O)C(F)(F)C(F)(F)F	inactive	
